Measured values published in the supplement of paper PMC11219838.
A number with no mark means an inactive call.

system: Meloidogyne hapla J2; test: proportion of mobile M. hapla J2 relative to DMSO control (fraction of DMSO control); higher = more viable, less nematicidal, active = 0.7 or less; details: 60 µM; 5 days; temperature: 20 °C
Method in brief: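 Sealed 96-well plates, each well holding around 25 M. hapla J2 in distilled water with compound pinned to 60 µM final (0.6% v/v DMSO), were shaken at 200 rpm for 5 days at 20 °C. Then 2 µL of 1 M NaOH was added to each well. Microscope-scored mobility was normalised to the mean of DMSO-only wells from the same plate. Eight such wells were on each plate, and the two biological replicates were averaged.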

SMILES	proportion of mobile M. hapla J2
COc1ccccc1-c1nnc(SCC(=O)Nc2ccc(F)cc2)o1	0.995
Cc1cc(Cl)ccc1OCc1nc(-c2ccncc2)no1	1.02
COc1cccc(NC(=O)c2ccccc2-c2nc(-c3ccc(F)cc3)no2)c1	0.822
Cc1cc(OCc2nc(-c3ccccn3)no2)ccc1Cl	0.834
N#Cc1ccc(CSc2nnc(-c3ccco3)o2)cc1	0.607 (active)
Cc1cc(OCc2nc(-c3ccncc3)no2)ccc1Cl	0.921
CCc1ccc(NC(=O)CSc2nnc(-c3ccc(Cl)cc3Cl)o2)cc1	0.785
Brc1ccc(-c2noc(-c3ccco3)n2)o1	0.801
Brc1cccc(-c2nc(-c3ccncc3)no2)c1	0.991
CC1CC(C)CN(C(=O)CSc2nnc(-c3cccc(Cl)c3)o2)C1 (stereo unspecified)	1.04
O=C(CSc1nnc(-c2ccc(Cl)cc2)o1)NC1CC2CCC1C2 (stereo unspecified)	0.693 (active)
O=C(CSc1nnc(-c2cccc(Br)c2)o1)Nc1ccccn1	0.951
CCOc1cc(-c2nc(-c3cc4ccccc4nc3OC)no2)cc(OCC)c1OCC	1.04
O=C(Nc1ccccc1-c1nc(-c2ccncc2)no1)c1ccc(Cl)cc1	0.909
COc1ccc(-c2nc(-c3ccc(Cl)cc3)no2)cc1	1
COc1ccc(Cl)cc1-c1nc(-c2ccccc2C)no1	0.852
O=C(CSc1nnc(-c2ccccc2)o1)NC1CC2CCC1C2 (stereo unspecified)	0.795
COc1ccc(-c2noc(-c3cccc(F)c3)n2)cc1	1
Cc1cc(Br)ccc1OCc1nc(-c2ccccn2)no1	0.973

SMILES	proportion of mobile M. hapla J2
Fc1ccc(-c2nc(-c3cccc(C(F)(F)F)c3)no2)cc1	0.939
O=C(Nc1cccc(-c2noc(-c3cccnc3)n2)c1)c1cccs1	0.999
Cc1ccccc1CSc1nnc(-c2ccco2)o1	0.547 (active)
c1ccc(OCc2nc(-c3cccs3)no2)cc1	0.652 (active)
Cc1ccccc1-c1nc(-c2cccc(NC(=O)c3cccs3)c2)no1	0.959
Cc1ccc(CSc2nnc(-c3ccco3)o2)c(C)c1	0.687 (active)
CCCCC(=O)Nc1ccccc1-c1nc(-c2ccncc2)no1	1.06
Clc1ccccc1-c1noc(-c2cccnc2)n1	0.883
Clc1ccc(OCc2nc(-c3ccc(Br)o3)no2)cc1	0.945
O=C(CSc1nnc(-c2ccco2)o1)Nc1cccc(Cl)c1Cl	0.866
O=C(Nc1ccc(-c2noc(-c3ccccn3)n2)cc1)c1cccc(Cl)c1	0.87
Fc1cccc(Cl)c1CSc1nnc(-c2ccccc2Cl)o1	0.988
Cc1ccccc1OCc1nc(-c2cccc(NC(=O)c3ccco3)c2)no1	1.03
COc1ccc(-c2noc(COc3ccc(Cl)cc3Cl)n2)cc1	0.874
Cc1c(C(=O)CSc2nnc(-c3ccccc3)o2)c2ccccc2n1C	0.957
Ic1ccc(-c2nc(-c3cccnc3)no2)cc1	1.02
CCCC(=O)Nc1ccccc1-c1nc(-c2ccccn2)no1	0.965
Cc1cc(C)cc(OCc2nc(-c3ccccc3Cl)no2)c1	0.978
COc1ccc(Cl)cc1-c1noc(COc2ccccc2C)n1	0.977

system: Caenorhabditis elegans dauer (daf-2(e1370)); test: proportion of mobile C. elegans dauer larvae relative to DMSO control (fraction of DMSO control); higher = more viable, less nematicidal, active = 0.63 or less; extreme values may be limits of the assay; details: 60 µM; 5 days; temperature: 20 °C
Method in brief: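 The proportion of mobile worms, relative to DMSO wells, was scored by dissection microscope and averaged over two biological replicates. Worms were C. elegans dauers, about 20 per well in liquid NGM in 96-well plates, generated from synchronized larvae on MYOB plates with E. coli OP50 at 25 °C for 48 h. They were treated with compound pinned to 60 µM final (0.6% v/v DMSO) and kept in sealed plates shaken at 200 rpm for 5 days at 20 °C.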

SMILES	proportion of mobile C. elegans dauer larvae
COc1ccccc1-c1nnc(SCC(=O)Nc2ccc(F)cc2)o1	1
Cc1cc(Cl)ccc1OCc1nc(-c2ccncc2)no1	1
COc1cccc(NC(=O)c2ccccc2-c2nc(-c3ccc(F)cc3)no2)c1	1
Cc1cc(OCc2nc(-c3ccccn3)no2)ccc1Cl	1
N#Cc1ccc(CSc2nnc(-c3ccco3)o2)cc1	1
Cc1cc(OCc2nc(-c3ccncc3)no2)ccc1Cl	1
CCc1ccc(NC(=O)CSc2nnc(-c3ccc(Cl)cc3Cl)o2)cc1	1
Brc1ccc(-c2noc(-c3ccco3)n2)o1	0.391 (active)
Brc1cccc(-c2nc(-c3ccncc3)no2)c1	1
CC1CC(C)CN(C(=O)CSc2nnc(-c3cccc(Cl)c3)o2)C1 (stereo unspecified)	1
O=C(CSc1nnc(-c2ccc(Cl)cc2)o1)NC1CC2CCC1C2 (stereo unspecified)	1
O=C(CSc1nnc(-c2cccc(Br)c2)o1)Nc1ccccn1	1
CCOc1cc(-c2nc(-c3cc4ccccc4nc3OC)no2)cc(OCC)c1OCC	1
O=C(Nc1ccccc1-c1nc(-c2ccncc2)no1)c1ccc(Cl)cc1	1
COc1ccc(-c2nc(-c3ccc(Cl)cc3)no2)cc1	1
COc1ccc(Cl)cc1-c1nc(-c2ccccc2C)no1	1
O=C(CSc1nnc(-c2ccccc2)o1)NC1CC2CCC1C2 (stereo unspecified)	1
COc1ccc(-c2noc(-c3cccc(F)c3)n2)cc1	1
Cc1cc(Br)ccc1OCc1nc(-c2ccccn2)no1	1

SMILES	proportion of mobile C. elegans dauer larvae
Fc1ccc(-c2nc(-c3cccc(C(F)(F)F)c3)no2)cc1	1
O=C(Nc1cccc(-c2noc(-c3cccnc3)n2)c1)c1cccs1	1
Cc1ccccc1CSc1nnc(-c2ccco2)o1	0.5 (active)
c1ccc(OCc2nc(-c3cccs3)no2)cc1	0.0278 (active)
Cc1ccccc1-c1nc(-c2cccc(NC(=O)c3cccs3)c2)no1	1
Cc1ccc(CSc2nnc(-c3ccco3)o2)c(C)c1	1
CCCCC(=O)Nc1ccccc1-c1nc(-c2ccncc2)no1	1
Clc1ccccc1-c1noc(-c2cccnc2)n1	1
Clc1ccc(OCc2nc(-c3ccc(Br)o3)no2)cc1	1
O=C(CSc1nnc(-c2ccco2)o1)Nc1cccc(Cl)c1Cl	1
O=C(Nc1ccc(-c2noc(-c3ccccn3)n2)cc1)c1cccc(Cl)c1	1
Fc1cccc(Cl)c1CSc1nnc(-c2ccccc2Cl)o1	1
Cc1ccccc1OCc1nc(-c2cccc(NC(=O)c3ccco3)c2)no1	1
COc1ccc(-c2noc(COc3ccc(Cl)cc3Cl)n2)cc1	1
Cc1c(C(=O)CSc2nnc(-c3ccccc3)o2)c2ccccc2n1C	1
Ic1ccc(-c2nc(-c3cccnc3)no2)cc1	1
CCCC(=O)Nc1ccccc1-c1nc(-c2ccccn2)no1	1
Cc1cc(C)cc(OCc2nc(-c3ccccc3Cl)no2)c1	1
COc1ccc(Cl)cc1-c1noc(COc2ccccc2C)n1	1
